From PubChem BioAssay AID1894 (NMMLSC, 2009)
The campaign covered roughly 5,900 compounds. About 100 (1.7%) were called active. This excerpt belongs to a sample that is enriched for actives. Unmarked numbers belong to inactive results.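 How the source made its calls: active means binding response below 72% of control, or above a set upper limit, though filed actives all read lower; inactive means the rest.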

Target: Mitogen-activated protein kinase kinase kinase 3 (Homo sapiens) (UniProt Q99759)
Test: MEKK3 wild-type PB1 binding to MEK5, inhibitors, confirmation, biochemical, bead multiplex flow cytometry, single concentration, wildtype (AID 1894);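 further: 100% = DMSO only wells and 0% = binding blocked by excess unlabeled MEK5; lower values mean stronger disruption of MEK5 binding to MEKK3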
Conditions: Alexa488-MEK5 binding to MEKK3, at 10 µM, active compounds read low

Sequence of Mitogen-activated protein kinase kinase kinase 3 (Homo sapiens) (Q99759 whole entry, looked up): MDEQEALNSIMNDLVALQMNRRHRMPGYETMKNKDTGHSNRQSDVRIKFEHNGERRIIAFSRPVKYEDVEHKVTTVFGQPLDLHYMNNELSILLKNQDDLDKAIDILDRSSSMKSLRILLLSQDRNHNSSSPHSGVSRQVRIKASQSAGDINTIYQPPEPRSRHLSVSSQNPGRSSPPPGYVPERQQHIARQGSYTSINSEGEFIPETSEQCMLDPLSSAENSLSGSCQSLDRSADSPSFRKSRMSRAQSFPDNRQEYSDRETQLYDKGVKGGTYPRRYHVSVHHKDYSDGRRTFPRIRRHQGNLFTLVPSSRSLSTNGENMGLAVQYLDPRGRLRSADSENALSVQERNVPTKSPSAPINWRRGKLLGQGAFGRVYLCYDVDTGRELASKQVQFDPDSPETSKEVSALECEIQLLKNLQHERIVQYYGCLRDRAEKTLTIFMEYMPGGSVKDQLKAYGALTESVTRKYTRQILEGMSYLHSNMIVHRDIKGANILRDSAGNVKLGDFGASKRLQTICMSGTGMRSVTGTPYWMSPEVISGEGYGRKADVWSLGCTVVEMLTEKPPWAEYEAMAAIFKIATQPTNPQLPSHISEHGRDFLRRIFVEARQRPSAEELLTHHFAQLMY

Compound	binding response (% of control)
C=CCN1C=C2C(=O)C(C)(OC(=O)CCc3ccccc3)C(=O)C=C2C=C1c1ccc(C#N)cc1 (configuration not stated)	103%
COc1ccccc1N1CCN(CCCCOc2ccc(F)cc2)CC1	103%
COc1ccc(CNC(=O)C2CCN(S(C)(=O)=O)CC2)cc1	102%
COc1cc(/C=C2\SC(=S)N(Nc3ncc(C(F)(F)F)cc3Cl)C2=O)cc(OC)c1OC	90%
Cc1ccc(N2C(=O)CC(N3CCSCC3)C2=O)c(C)c1 (configuration not stated)	102%
COc1cccc(C2CC(c3ccccc3)=NN2S(=O)(=O)c2ccccc2)c1OC (configuration not stated)	100%
O=C(CN1C(=O)c2cccnc2Oc2ccc(Cl)cc21)Nc1ccc(F)cc1	103%
CCc1nnc(NC(=O)c2sc3nc(C)cc(COC)c3c2N)s1	105%
CC(C)(C)c1nnc(NC(=O)C2c3ccccc3Oc3ccccc32)s1	100%
Cc1onc(-c2ccccc2Cl)c1C(=O)OCC(=O)c1ccccc1	100%
COc1ccccc1CC(=O)Nc1ccc([N+](=O)[O-])cc1OC	98%
Cc1ccc(C)c(CN2CCC(CNC(=O)Nc3ccc(C)c(F)c3)CC2)c1	107%
CN(C)CCCNC(=S)N1CCN(c2nc(-c3ccccc3)cs2)CC1	102%
Cc1ccc(S(=O)(=O)/N=S(\C)C(C)C)cc1 (configuration not stated)	101%
O=C(OCc1cc(Cl)ccc1OC(F)F)c1cccnc1	97%
COc1cc(NC(=S)NCc2ccco2)c(OC)cc1Cl	104%
COc1ccc(N2CCN(Cc3nnc(-c4ccccc4)o3)CC2)cc1	96%
Cc1ccc(NC(=O)COc2ccc(-n3ccnc3)cc2)cc1Cl	108%
C/C(=N\NC(=O)CNC(=O)C(c1ccccc1)c1ccccc1)c1ccc(C)cc1	108%

Compound	binding response (% of control)
Cn1c(=NC(=O)CSCC(=O)N2CCCCC2)sc2ccccc21	104%
O=C(c1cnn(-c2ccc(Cl)cc2)c1)c1ccccc1O	110%
O=C(O)/C(=C/c1cccnc1)NC(=O)c1ccccc1	104%
Cc1nn(-c2ccccc2)c(NC(=O)c2cccs2)c(-c2ccc(Cl)cc2)c1=O	101%
C=C(C)C1CC=C(C)/C(=N\NC(=O)CNc2ccccc2OC)C1 (configuration not stated)	109%
N=C1/C(=C/c2cccn2-c2cccc([N+](=O)[O-])c2)C(=O)N=C2SC=CN12	100%
Cc1cccc(OCCNC(=O)CSc2ccc(C(F)(F)F)cc2[N+](=O)[O-])c1	104%
CC(C)(C)NC(=O)Cn1cnc([N+](=O)[O-])n1	97%
COc1cccc(NC(=S)NCc2ccccn2)c1	96%
COc1cccc(/C(C)=N/Nc2ncc(Cl)cc2Cl)c1	108%
CCN(CC)CCCNC(=O)c1ccc2c(=O)n(Cc3ccc4c(c3)OCO4)c(=S)[nH]c2c1	101%
Cc1ccc(CNC(=O)Cn2c(=O)c3sccc3n(Cc3cccc([N+](=O)[O-])c3)c2=O)cc1	102%
CCCCn1c(SCC(=O)NCCc2ccc(OC)c(OC)c2)nc2c1c(=O)n(C)c(=O)n2C	100%
Cc1ccccc1-c1ccc(Nc2ccc(C(=O)N3CCOCC3)cc2)nn1	102%
O=C(/C=C/Nc1ccccc1)c1cnc(-c2ccccc2)s1	106%
CCn1cc(CN2CCC(C(=O)Nc3cccc(-c4cccc(Cl)c4)c3)CC2)cn1	116%
C/C=C/c1ccc(OCCCCN2CCC(C)CC2)c(OC)c1	103%
Cc1ccc(S(=O)(=O)NC(=O)N2CCCC(C)(C)C2)cc1	98%
COc1cc2c(cc1OC)CN(C(=O)c1ccc(S(=O)(=O)N3CCCCCC3)cc1)CC2	100%

Compound	binding response (% of control)
Cc1cc(C)c(NC(=O)C[N+](C)(C)CC(O)COc2cccc3ccccc23)c(C)c1 (configuration not stated)	108%
CCCCN1C(=O)/C(=C(/C#N)C(N)=O)c2ccccc21	99%
O=C(NC1CCN(Cc2ccccc2)CC1)c1cc(Br)c(Br)[nH]1	110%
CCC(=C/c1sc2ccc3ccccc3c2[n+]1C)/C=C1\Sc2ccc3ccccc3c2N1C	29% (active)
COc1cccc(OCC(=O)NNC(=O)c2cnccn2)c1	101%
c1ccc2c(c1)C(=NC1CCCCC1)NC2=NC1CCCCC1	104%
O=C(NNc1c2ccccc2nc2ccccc12)c1cc2ccccc2cc1O	51% (active)
COc1ccc(S(=O)(=O)N2CN(CCc3ccc(OC)c(OC)c3)c3nc4ccccc4nc32)cc1	97%
O=C(CN1CCN(C(=O)c2ccco2)CC1)Nc1ccc(Cl)c(C(F)(F)F)c1	104%
O=C(O)/C=C\C(=O)Nc1ccc(OCc2ccccc2)cc1	98%
CCOC(=O)c1c(Cc2ccc(Cl)cc2)c[nH]c1C	107%
O=C1C=CC(=O)N1c1ccc(N2CCCCC2)cc1	100%
CCOC(=O)c1sc2nc(C)nc(SCC(N)=O)c2c1C	109%
Fc1ccc(-c2ccc(CNCc3ccccn3)o2)cc1Cl	103%
C=CCn1c(=S)sc2c(=O)[nH]c(C)nc21	107%
Cc1nc2cc(S(=O)(=O)C(F)(F)F)ccc2s1	101%
CC(=O)N1CCN(S(=O)(=O)c2ccc(C)c([N+](=O)[O-])c2)C1C(C)C (configuration not stated)	97%
COC(=O)C1=NN(c2ccccc2)C2C(=O)N(c3ccccc3OC)C(=O)C12 (configuration not stated)	103%
CCOC(=O)c1cc2occc2n1CC(=O)N1CCN(C(=O)c2ccco2)CC1	95%
